# System: VDR:RXRa (NR concentration 270 nM, RXRa partner concentration 90 nM)
# Test: PBM binding z-score (relative to random genomic background probes); higher = stronger binding; sequences stand for … in GC…GCGATTGACAGCGTAGAATGAAGG
# Description: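 Protein-binding microarray (Agilent 4x180K custom design, double-stranded 60-nt probes: 5' GC cap, 34-nt variable region, 24-nt constant primer region; full probe sequence given). Purified or IVT nuclear receptor:RXRα heterodimers (3:1 NR:RXRα, mostly 270:90 nM) or homodimers were incubated for 1 h in PBS with 2% milk and no ligand, then detected with Alexa488 antibodies. Fluorescence from o1-orientation probes (~5 replicates averaged) was converted to z-scores against 500 random hg19 background probes. Variable regions are seed direct-repeat (DR0–DR5) sites, all their single-nucleotide variants and half-site ablations.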
row,Sequence,PBM binding z-score
1,CCTAGCATGCCAGGGTCACTCAAGCATTTCGCTT,2.59
2,GGAACGAGGGCAAAGTTGATGGCATCTGTCGACG,1.51
3,AGACTGAGGTTATTAAGATCAGGGAATTGCGGTC,2.39
4,GCTAGTTCGTCAGTAAAAGGTCACACACCGGTCG,4.28
5,CCTATTAGTTGACCATAAGGGCAACCCAAGCTCG,0.972
6,TTACCAACGTGAGCTGAGGTCGTTGATCCAACTC,1.21
7,GCAGACAGGTGAAGCGCAGGTAACTCAGGGTGGC,-0.67
8,ATACCAAGGTGATCGTGAGGTCGATGATACTAAC,1.9
9,CGAACTAGGTCAGAACAGGACAGTGACGGATGAT,0.542
10,CCGACTGGGGCATAAGGTTACAATAAGCCAGCCC,0.392
11,CAGACTAGGTCAGGGCCAGTATAGGAGGAACGTT,-0.0309
12,AGAACGAGGGCACGCTGAGTAGATAGCAGAGTAG,0.928
13,ATCTCTAGGTAATAAGTTCAGTGAAAGAGAGGAC,1.9
14,CAAACTAGGTCACGAAAGGTCAGAGTCGAATGAC,6.2
15,TCTTGTAGATCAAGCAAGTTAAGAAAGCCTGAGT,0.328
16,CCTTACGCGTCACTCCAGGTTATAGCATCGGAGT,0.361
17,CCTACTGGGCCACGAAAGTTCATTGATTCAGTGA,3.51
18,ATCTCCAGGTAAAGTTCAGTGAAAGATCGATAGA,1.83
19,CCTGCTAGGTCAATGGTCAGCTAGAGCAGCTCGC,0.675
20,AGAACGAGGGCAATTAGTTGATAGCACGGGTGGC,1.13

row,Sequence,PBM binding z-score
1,ATCGAAAGGTCGTGAGGTCAGTATACAGAAAGGC,5.51
2,ACTATTAGTTGAGACGAGAGCAACCGATAGGTTG,0.00985
3,CCTAGTTAGTCAAGGTCACACACGCTATAGGTAC,4.26
4,CCTCGGAGGACAGAAGGTCAGAGGTGTCCGCTTT,1.24
5,AGAATGAGGTTATACTTAGATCAGGGAAGAAAGT,1.41
6,TCATATAGCTAAAGGTGAAAGTCGAACGATATGA,0.865
7,ATCTCTAGGTAAAGATAGTTCAGTGACTGCAAAT,1.05
8,CCTACTCGGCCATCAGGTCATTGATATCAACGTT,2.37
9,CCTACTGGGCCATCAGGTCCTTGATATCAACGTT,-0.0448
10,CTCGGAAGGTCGGTTGAGGTGAGTATACGGATAA,1
11,CTCGAAAGGTCGCGCTCAGGTGAGTATACCAAAC,3.55
12,CAAACTAGGTCACCGGAAGATCAAAGTCCGCATG,2.62
13,GCTGCTAGGTCAGGTTGGTCAGCTACCGGGTACG,0.397
14,GTACCAAGGTGAATAGGTCGATGATGAGTAGGCG,0.674
15,CCTACTGGGCCACGAAAGGTCATTGACTCAGTGA,4.12
16,TGAATGAGGTTAGAAGATCAGGGAACGTTGCAAA,0.0983
17,GCTTCTAGATCAAGGTTAAGAAAGACTAAGCTAA,0.384
18,AGTCAAAATTCATCTAGGTAACGTAAGATATGCT,-0.0109
19,ATATGTAGGTTATATCCGGGTCATTCAGGCTATG,4.11
20,GGAACGAGGACAAAGTTGATAGCATCTGTCGACG,-0.104
